The nature of test [1]: qHTS RealTime-Glo MT Cell Viability Assay in HepG2 cells - 8 hour (AID 1224873). Note: nearly all actives have a fitted effect of over 55% in size. Note: potency is the fitted concentration of half-maximal effect. The procedure, abridged:
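HepG2 cells mixed with RealTime-Glo MT reagents (NanoLuc plus cell-permeant prosubstrate) were seeded at 600 cells/well, incubated 5 h at 37 C/5% CO2, then pinned with compounds in DMSO; nonlytic luminescence tracked viability during 40 h treatment.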
In general terms: In qHTS, concentration-response curves come from the screen itself.

A short description of test [2]: qHTS RealTime-Glo MT Cell Viability Assay in HEK293 cells - 40 hour (AID 1224874). Note: nearly all actives have a fitted effect of over 50% in size. Note: potency is the fitted concentration of half-maximal effect. Particulars: RealTime-Glo luminescence; max response: stronger effect = lower value. The method, boiled down: (§1)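 Kinetic, non-lysing viability readout. Seed HEK293 (600/well) with reagent, incubate 5 h at 37 C/5% CO2, pin 23 nL compound in DMSO, incubate at 37 C, read luminescence at 0, 8, 16, 24, 32, 40 h.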

The nature of test [3]: A CellTox Green Cytotoxicity Assay to monitor cytotoxicity in HEK293 cells - 24 hour (AID 1224875). Note: nearly all actives have a fitted effect of over 45% in size. Note: potency is the fitted concentration of half-maximal effect. The method, boiled down:
(§2)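 Real-time, in one plate: 600 HEK293 cells/well with dead-cell DNA dye, pinned compound after 5 h, 37 C incubation over 40 h; viable cells give no appreciable fluorescence.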

Test [4] is described as follows: A CellTox Green Cytotoxicity Assay to monitor cytotoxicity in HepG2 cells - 16 hour (AID 1224876). Note: nearly all actives have a fitted effect of over 45% in size. Note: potency is the fitted concentration of half-maximal effect. The procedure, abridged: (§3)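 Cytotoxicity was tracked as dead-cell DNA fluorescence in HepG2 cells treated with test compounds at 37 C; each time-point value comes from one kinetic series spanning 0, 8, 16, 24, 32 and 40 h.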
A short description of test [5]: qHTS RealTime-Glo MT Cell Viability Assay in HepG2 cells - 32 hour (AID 1224877). Note: nearly all actives have a fitted effect of over 55% in size. Note: potency is the fitted concentration of half-maximal effect. The procedure, abridged: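 Cells + NanoLuc/prosubstrate dispensed (600 cells/well) → 5 h at 37 C/5% CO2 → compounds in DMSO transferred → 40 h incubation at 37 C, luminescence read at 0, 8, 16, 24, 32, 40 h.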
Test [6] in a line: A CellTox Green Cytotoxicity Assay to monitor cytotoxicity in HepG2 cells - 24 hour (AID 1224878). Note: nearly all actives have a fitted effect of over 45% in size. Note: potency is the fitted concentration of half-maximal effect. The procedure, abridged:
as §3

A short description of test [7]: A CellTox Green Cytotoxicity Assay to monitor cytotoxicity in HepG2 cells - 40 hour (AID 1224879). Note: nearly all actives have a fitted effect of over 40% in size. Note: potency is the fitted concentration of half-maximal effect. The procedure, abridged: as §3
A short description of test [8]: qHTS RealTime-Glo MT Cell Viability Assay in HEK293 cells - 0 hour (AID 1224880). Note: top concentration of the series differs between compounds; nearly all actives have a fitted effect of over 45% in size. The method, boiled down:
as §1

A short description of test [9]: A CellTox Green Cytotoxicity Assay to monitor cytotoxicity in HEK293 cells - 32 hour (AID 1224881). Note: nearly all actives have a fitted effect of over 40% in size. Note: potency is the fitted concentration of half-maximal effect. The procedure, abridged: as §2
Test [10] in a line: A CellTox Green Cytotoxicity Assay to monitor cytotoxicity in HepG2 cells - 0 hour (AID 1224882). Note: nearly all actives have a fitted effect of over 35% in size. The method, boiled down: as §3

Several values for one entry are separate records, joined by “and”; a condition that tells them apart may be missing. Equal values may be shown once. Inconclusive results are not listed. Some compounds were tested as several samples or in several runs, with calls that do not always agree. Activity calls are given as the source filed them. Calls come from the whole dose curve; as a rule, active = well fitted curve in the direction sought with a large enough effect in the repeat runs; inconclusive = weak or mixed curves; inactive = no such curve, though single readings can be large; an effect the other way counts as inactive or inconclusive.
% is set by controls: 0 for no effect and ±100 for the full control effect.

For `COc1nc(C)nc(Cl)c1NC1=NCCN1`, the Potency entry in [1], in test [3], in test [4], in [5], in [6] and in test [7] was “inactive” throughout. In addition, the Potency entry in test [8] and in test [9] was “inactive” in each case. The max response in test [2] was 2.57% (inactive).

For the molecule `CC(C)(C)c1ccc(O)c(C(C)(C)C)c1`, the Potency is 38.9 µM (active) in test [1]; 38.7 µM (active) in [2]; 21.8 µM (active) and 34.7 µM (active) in test [3]; 48.8 µM (active) and 43.6 µM (active) in test [6]; 48.8 µM (active) and 43.6 µM (active) in test [7]; 24.4 µM (active) and 34.7 µM (active) in test [9]. The max response in [2] was -25% (inactive). The Potency result in test [8] and in test [10] was “inactive” throughout.

For the molecule `CCCCCCCCCCCC[N+](C)(C)C`, the Potency entry in test [1], in [3] and in [8] was “inactive” in each case. Also, the Potency in [2] is 4.35 µM (active) and 9.77 µM (active); in test [4] it was 43.6 µM (active); in [5], 48.9 µM (active) and 49 µM (active); in test [6] it was 54.8 µM (active) and 54.9 µM (active) and 49 µM (active); in test [7], 43.5 µM (active) and 43.6 µM (active) and 38.9 µM (active); in test [9], 54.8 µM (active) and 17.4 µM (active) and 30.9 µM (active).

As for `CCC(C)(Oc1ccc(C2(c3ccc(OC(C)(CC)C(=O)O)cc3)CCCCC2)cc1)C(=O)O` (stereo not given), the Potency result in test [1], in [3], in test [4], in test [5], in test [6] and in test [7] was “inactive” in each case. In addition, the Potency result in test [8], in test [9] and in [10] was “inactive” in each case. Besides, the max response in test [2] was 8.3% (inactive).

For `CC(C)(C)c1ccccc1`, the Potency result in test [1], in test [3], in test [4], in [5], in test [6] and in test [7] was “inactive” each time. In addition, the Potency entry in test [8] and in test [9] was “inactive” in each case. Moreover, the max response in test [2] is 0.372% (inactive).

In the case of `c1cnc2cc3c(cc2n1)C1CNCC3C1`, the Potency entry in test [1], in test [3], in [4], in test [5], in test [6] and in [7] was “inactive” throughout. For the same molecule, the Potency result in test [8] and in [9] was “inactive” throughout. Besides, the max response in [2] is 11% (inactive).

As for `O=C(O)c1cn(-c2ccc(F)cc2)c2cc(N3CCNCC3)c(F)cc2c1=O`, the Potency result in test [1], in [3], in test [4], in test [5], in test [6] and in [7] was “inactive” each time. Besides, the Potency entry in test [8], in [9] and in test [10] was “inactive” each time. Moreover, in [2], the max response was 4.85% (inactive) and 19.5% (inactive).

In the case of `C#CC(C)(CC)OC(=O)c1ccccc1C(=O)O` (stereo not given), the Potency result in [1], in [3], in [4], in test [5], in [6] and in [7] was “inactive” in each case. Besides, the Potency result in [8], in test [9] and in test [10] was “inactive” each time. Further, in [2], the max response was 0.788% (inactive).

As to `OCC(CO)N[C@H]1C[C@](O)(CO)[C@@H](O)[C@H](O)[C@H]1O`, the Potency entry in [1], in test [3], in test [4], in test [5], in test [6] and in [7] was “inactive” in each case. Further, the Potency entry in [8] and in test [9] was “inactive” each time. In addition, the max response in test [2] was 11.4% (inactive).

As for `CCCCCCCCCCCCCC[P+](CCCC)(CCCC)CCCC`, the Potency in [1] was 38.7 µM (active) and 17.4 µM (active); in [2], 137 nM (active) and 174 nM (active); in test [3], 12.2 µM (active) and 17.4 µM (active); in test [4], 21.8 µM (active) and 19.5 µM (active); in [5], 21.8 µM (active) and 12.3 µM (active); in test [6], 21.8 µM (active) and 15.5 µM (active). In addition, the Potency in test [7] is 19.4 µM (active) and 17.4 µM (active); in [9] it was 12.2 µM (active) and 17.4 µM (active). For the same molecule, the Potency result in test [8] was “inactive”.

With `C=CS(=O)(=O)O`, the Potency entry in test [1], in [3], in test [4], in test [5], in test [6] and in test [7] was “inactive” throughout. Besides, the Potency result in test [8], in test [9] and in test [10] was “inactive” throughout. Moreover, the max response in test [2] was 2.23% (inactive).

Turning to `CCCOC(=O)c1cc(O)c(O)c(O)c1`, the Potency result in test [1], in test [3], in [4], in [5], in [6] and in test [7] was “inactive” each time. For the same molecule, the Potency result in test [8], in test [9] and in [10] was “inactive” throughout. Moreover, the Potency in test [2] is 48.7 µM (active) and 38.9 µM (active).

On to `Nc1ccc(O)cc1`, for which the Potency in test [1] was 50.9 µM (active) and inactive; in [2] it was 32.1 µM (active). Moreover, the max response in test [2] was 18.9% (inactive). Besides, the Potency entry in test [3], in test [5], in test [6], in [7], in test [8] and in [9] was “inactive” each time. In test [10], the Potency result was “inactive”.

On to `Cc1cc(Cc2cc(C)cc(C(C)(C)C)c2O)c(O)c(C(C)(C)C)c1`, for which the Potency in test [1] is 38.9 µM (active); in test [2] it was 8.75 µM (active) and 15.5 µM (active); in test [3], 43.9 µM (active) and 43.6 µM (active); in [4], 39.1 µM (active) and 38.9 µM (active); in [5] it was 49.2 µM (active) and 49 µM (active); in test [6] it was 43.9 µM (active) and 43.6 µM (active). Moreover, the Potency in [7] is 49.2 µM (active) and 43.6 µM (active); in [9] it was 49.2 µM (active) and 43.6 µM (active). Further, the Potency result in test [8] was “inactive”.

As to `c1ccc2c(c1)CCCC2C1=NCCN1` (stereo not given), the Potency entry in test [1], in test [3], in test [4], in [5], in [6] and in test [7] was “inactive” throughout. In addition, the Potency result in test [8], in [9] and in test [10] was “inactive” each time. Also, the max response in test [2] is 3.27% (inactive).

Take `O=C(O)c1cccc(C(=O)O)c1`: the Potency entry in test [1], in test [3], in test [4], in [5], in test [6] and in test [7] was “inactive” throughout. For the same molecule, the Potency result in test [8], in [9] and in [10] was “inactive” in each case. The max response in test [2] was 5.05% (inactive) and -3.16% (inactive).

`O=C(O)CP(=O)(O)O`: the Potency entry in test [1], in test [3], in test [4], in test [5], in [6] and in test [7] was “inactive” throughout. Moreover, the Potency entry in [8] and in [9] was “inactive” in each case. Besides, the max response in [2] is -6.08% (inactive).

In the case of `CC(=O)OCC1=C(C(=O)O)N2C(=O)[C@@H](NC(=O)Cc3cccs3)[C@H]2SC1`, the Potency result in [1], in test [3], in test [4], in test [5], in test [6] and in test [7] was “inactive” in each case. Further, the Potency result in test [8] and in [9] was “inactive” in each case. In test [2], the max response is 6.98% (inactive).

(Values after PubChem BioAssay (Tox21).)
